Assay outcomes: PubChem BioAssay, several laboratories
Shown are actives, neighbours in structure and some others; about 3% of the full set was active somewhere.
aSyn 5UTR inh: MLPCN primary screen, SNCA 5' untranslated region; actives 0.82% (n = 300,000); AID 1813, 2009; inhibition, % (tested at 7.5 µM); alpha-synuclein 5'UTR reporter, inhibitor activity; in the data active = inhibition above about 60%; inconclusive = no clear call, values can overlap the other calls;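 note: H4 neuroglioblastoma cells stably carrying SNCA 5'UTR luciferase fusion; 0% = DMSO wells and 100% = positive control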
IEC-6 cytotox: cytotoxicity in IEC-6 intestinal epithelial cells, primary screen, cytotoxicity control for KLF5 inhibitor project, cell-based, luminescence | IEC-6 cytotoxicity, luminescence viability | inhibition, % at 5 µM | actives 0.78% (n = 290,000); in the data active = inhibition above about 22%;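 note: 0% = plate median of test compound wells and 100% = cytotoxic reference compound wells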
SKKanGAS inh: S. pyogenes SKKanGAS growth inhibitors in kanamycin, primary screen, streptokinase expression inhibitor project, SKKanGAS strain, BacTiter-Glo luminescence; 6 h; inhibition, % at 7.5 µM; actives 1.3% (n = 300,000); AID 1662, 2009;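 active = mean replicate score, as percent of positive control median, at least 50; inconclusive = mean below 50 but one replicate at or above 50; inactive = mean and every replicate below 50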;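 note: strain carries kanamycin resistance gene driven by streptokinase promoter and grows in 40 µg/ml kanamycin; loss of luminescence reflects streptokinase promoter inhibition or plain growth inhibition; 0% = median of DMSO wells and 100% = positive control at its reference dose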
KLF5 inhibitor: KLF5 expression inhibitors, primary screen, DLD-1 cells, luminescence; AID 1700, 2009; DLD-1 KLF5 promoter-luciferase reporter; actives 0.23% (n = 290,000); inhibition, % at 5 µM;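 active = inhibition above a per-plate limit of that plate's mean compound inhibition plus 3 SD, cut at about 60% in these data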;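 note: 0% = DMSO wells and 100% = LY294002 at 200 µM; higher means less KLF5 promoter-driven luciferase light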
CSC inhib: cancer stem cell viability inhibitors, primary screen, luminescence; cancer stem cell-like cells viability; AID 2717, 2010; actives 1.1% (n = 300,000); inhibition, % at 7.5 µM; in the data active = inhibition above about 75%; inconclusive = no clear call, values can overlap the other calls; tested in HMLE shEcad cells
* = called active by the depositor; u = inconclusive; x = not tested or not shown.

SMILES	aSyn 5UTR inh	IEC-6 cytotox	SKKanGAS inh	KLF5 inhibitor	CSC inhib
COc1ccccc1NCC(O)Cn1c2ccccc2c2ccccc21 (centres undefined)	-26	-3	-12	-39	52
CC(=O)OCCc1[nH]c2ccccc2c1C	-26	7	8	-12	-4
CCN(CC)C(=O)c1[nH]cnc1C(=O)NC1CCN(C(=O)OC(C)(C)C)CC1	x	x	x	x	3
Cc1ccc(-c2cc3c(N=O)c4ccccc4c-3n[nH]2)cc1	92*	11	32	-17	87*
O=C(NCCc1ccccc1)C(=O)NCC1OCCCN1S(=O)(=O)c1cccs1 (centres undefined)	1	-3	1	2	-8
CC(C)c1ccc(-c2nc(N3CCCCCC3)nc3n[nH]c(N)c23)cc1	16	-3	26	-20	-3
Cc1ccc(OC/C(O)=C(\C#N)c2nc3ccccc3s2)cc1	-30	-3	57*	-32	78*
CSc1nc(N)n2nc(-c3ccccc3)cc2n1	-119	11	2	-81	-2
CC1CCN(CCNC(=O)c2ccc3c(=O)n(Cc4ccc(Cl)cc4)c(=S)[nH]c3c2)CC1	98*	-3	37	-6	-7
O=C(NC(=S)Nc1ccccc1N1CCCCC1)c1ccc(F)cc1Cl	-12	9	50*	-58	u
CC(OC(=O)c1ccccc1Nc1ccc(SC(F)F)cc1)C(N)=O (centres undefined)	43	28*	-8	7	45
CCC1(C)OC(=O)NN(c2ccc(C)cc2)C1(C)O (centres undefined)	24	12	1	-22	2
CCOC(=O)Cc1csc(NC(=O)CSc2cc(Cl)ccc2Cl)n1	10	-3	7	-12	6
OC(COc1ccc(CNCCc2ccccc2F)cc1)CN1CCCCC1 (centres undefined)	4	8	0	-14	103*
Cc1ccc(C(=O)c2cccc(N)c2)cc1C	82*	2	3	-4	-2
Cn1c2ccccc2c(=O)c2cc(C#Cc3ccc(N)cc3)ccc21	-89	13	85*	-37	46
CCN(CC)CCCNC(=O)c1cc2c(-c3ccc(Cl)cc3)nn(C)c2s1	-39	14	-4	-14	98*
CCN1CCCC1CNC(=O)c1cc2cc(F)ccc2[nH]1 (centres undefined)	30	4	-4	-13	-1
Fc1ccc(N2CCN(Cc3cn[nH]c3-c3ccccc3)CC2)cc1	3	8	52*	4	-11
CCOc1ccc(C(=O)Nc2ccc3nc(N4CCN(CC)CC4)cc(C)c3c2)cc1	67*	8	-5	-25	45
Cc1sc(-n2c(C)cc(/C=C3\SC(=S)NC3=O)c2C)c(C#N)c1C	-22	-4	37	-15	79*
COc1ccc(-c2[nH]ncc2CN(CCO)Cc2cccs2)c(F)c1	16	2	7	7	-10
O=C(CCN1C(=O)/C(=C/c2ccccc2Cl)SC1=S)NNC(=O)c1ccccc1O	13	-10	60*	-3	11
O=C(CN(C(=O)c1csnn1)c1ccc(Cl)cc1)NCc1ccc2c(c1)OCO2	-1	-2	-5	-23	0
CCCSc1nsc(NC(=O)Nc2ccc(F)cc2F)n1	-129	11	64*	-83	95*
SMILES	aSyn 5UTR inh	IEC-6 cytotox	SKKanGAS inh	KLF5 inhibitor	CSC inhib
O=C(NCc1ccccc1)C(c1ccccn1)N(C(=O)c1csnn1)c1ccccc1F (centres undefined)	0	-3	4	10	1
O=C(N/N=C/c1ccccc1)c1c(O)c2ccccc2[nH]c1=O	-26	-2	20	-19	19
O=S(=O)(Nc1ccc(-c2csc(-c3ccccc3)n2)cc1)c1ccc(F)cc1	-1	1	98*	-33	x
CCCNC(=O)C(Cc1ccccc1)NC(=O)c1ccc(-c2ccccc2)cc1 (centres undefined)	x	x	x	x	5
NNC(=O)c1nn(-c2ccccc2)cc1O	83*	-3	-3	-12	-7
CC(C)(C)c1cc[n+](C2=C([O-])c3ccccc3C(=O)/C2=N\S(=O)(=O)c2ccccc2)cc1	84*	-10	86*	-41	27
CCOc1ccccc1OCC(=O)NNC(=O)Cn1cnc2c1c(=O)n(C)c(=O)n2C	12	1	-6	1	11
CCOC(=O)c1cnc2c(c(C)nn2C)c1Oc1cc(Cl)cc(Cl)c1	-9	3	1	-29	-2
CC(C)COc1ccc(-c2nn(-c3ccccc3)cc2C(=O)Nc2nccs2)cc1	14	11	96*	-11	27
O=C(Cn1ncc(Cl)c(Cl)c1=O)N1CCN(S(=O)(=O)c2ccc3ccccc3c2)CC1	30	10	x	-10	102*
O=C1/C(=N\S(=O)(=O)c2cccs2)C([n+]2cccc(Cc3ccccc3)c2)=C([O-])c2ccccc21	85*	2	106*	-17	54
